# PI4K2A inh = blocks human PI4K2A kinase activity; Q9BTU6; purified PI4K2A, ADP-Glo luminescence, 1 h; active compounds read low; activity change, negative = inhibition, % at 76.9 µM; 420,000 tested, 0.13% active; AID 1346378; in the data active means activity change below about -50%; inconclusive means mostly about -30% to -49%;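 further: -100% = wells without enzyme as full effect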
#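 PI4K2A activity was measured by ADP-Glo luminescence: enzyme (4 ug/mL stock) and phosphatidylinositol (1.2 mM stock) in Tris pH 7.5/MgCl2/EGTA/Triton X-100 buffer were reacted with ATP (300 microM stock) for one hour at ambient temperature.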
# D3 antag = blocks the human D3 dopamine receptor | AID 652054 | P35462 | D3R cells, DiscoveRx beta-arrestin luminescence, antagonist mode; active compounds read low | max response, negative = inhibition, % | 360,000 tested, 2.5% active; in the data active means max response below about -50%; inconclusive means no clear call, values can overlap the other calls; further: on the % scale 0 is the no-effect control and ±100 the full control effect
# Target sequence (P35462 whole entry, looked up): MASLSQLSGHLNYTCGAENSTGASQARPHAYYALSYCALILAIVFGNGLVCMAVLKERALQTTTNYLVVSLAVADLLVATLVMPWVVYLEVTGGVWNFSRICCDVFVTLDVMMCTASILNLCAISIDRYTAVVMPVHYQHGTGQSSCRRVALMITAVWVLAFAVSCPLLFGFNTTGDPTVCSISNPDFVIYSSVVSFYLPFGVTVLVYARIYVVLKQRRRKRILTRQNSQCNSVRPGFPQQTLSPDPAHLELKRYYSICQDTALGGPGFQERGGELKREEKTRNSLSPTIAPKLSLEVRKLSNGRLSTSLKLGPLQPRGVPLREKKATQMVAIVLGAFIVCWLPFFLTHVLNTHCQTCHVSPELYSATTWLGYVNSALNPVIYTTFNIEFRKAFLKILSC
#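 Cells expressing the human receptor were seeded at 1500 cells/well, incubated overnight at 37 degrees C in 5% CO2, then exposed to library compounds with dopamine controls for 90 minutes at 37 degrees C before luminescent detection.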
# PI5P4Ka inh = inhibitors of human PI5P4K alpha | AID 652105 | PI5P4Kalpha enzyme, ADP-Glo luminescence, 60 min; active compounds read low | P48426 | max response, % | 330,000 tested, 1.2% active; active means max response of -50% or lower; inconclusive means between -30% and -50%; inactive means -30% or higher; further: value at the top dose of about 77 µM; on the % scale 0 is the no-effect control and ±100 the full control effect
#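 ADP-Glo luminescence end-point after a 60 min room-temperature kinase reaction. PI5P4Kalpha and substrate in HEPES pH 7.4 buffer with EGTA, 0.1% CHAPS and 5% DMSO; ATP at 5 microM final.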
# LDHA block = blocks human lactate dehydrogenase A; 480,000 tested, 0.15% active; AID 1347041; purified LDHA, NADH/diaphorase-resazurin fluorescence; active compounds read low; activity change, % (values are at about 110 or 230 µM); P00338; in the data active means activity change below about -30%; inconclusive means mostly about -25% to -30%;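 further: plate controls were DMSO wells for no effect and wells without enzyme for full effect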
#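 Remaining NADH was detected by diaphorase (0.133 mg/mL) converting 37 µM resazurin to fluorescent resorufin, read at 0 and 20 minutes. The preceding 5-minute room-temperature reaction used 2 nM LDHA, 0.2 mM sodium pyruvate and 0.06 mM NADH at pH 7.4.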
# DRD3 agonist = agonists of human D3 dopamine receptor; AID 652048; P35462; 410,000 tested, 0.58% active; D3R DiscoveRx beta-arrestin cells, luminescence, 90 min; max activation, %; in the data active means max activation above about 30%; further: 0% is about no effect
#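 Agonist-mode cell screen: cells plated at 1500/well and incubated overnight at 37 °C, then exposed to library compounds for 90 min at 37 °C. Detection reagent was added for 30–60 min at room temperature, and luminescence was read.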
# Numbers without * were called inactive; ? = inconclusive; · = not tested or not shown. Most compounds without a hit are left out; they make up all but 3.3% or so of the library.
SMILES,PI4K2A inh,D3 antag,PI5P4Ka inh,LDHA block,DRD3 agonist
Cn1c(C(=O)NCCN2CCN(c3ccccc3F)CC2)cc2c(=O)n(C)c3ccccc3c21,-18,-22,-12,-5,-7
CCc1ccc(Nc2n[n+](-c3ccccc3)c(-c3ccc(N(CC)CC)cc3)s2)cc1,-3,20,-59*,-13,5
Cc1sc2ncnc(N(C)CCc3ccccn3)c2c1C,-4,-9,-7,-32*,-1
O=C(CN1CCCCC1)NNC(=O)c1cccc(Br)c1,-1,-80*,0,-3,-34
C/C(=N\NC(=O)C1CCCN(S(=O)(=O)c2ccccc2)C1)c1ccncc1 (stereo not given),-1,1,-1,-1,4
Cc1ccc(S(=O)(=O)c2nc(Nc3ccccc3)sc2Cl)cc1,2,-4,-4,-1,1
COc1cc(/C=N/Nc2ccccc2[N+](=O)[O-])cc(OC)c1O,0,-3,6,1,3
CC(C)C[C@H]1CNC(=O)C(=O)N1C[C@H](C)NC(=O)Cc1ccccc1,-3,-52*,-2,-12,-29
O=C(NCCCCCCCN1CCCCCCC1)C(C1CCCCC1)C1CCCCC1,1,-65*,19,2,-29
CN(C)CCN(CC(=O)OC(C)(C)C)C(=O)/C=C/c1ccccc1F,·,·,·,-4,·
O=C(O)/C=C\c1cccc(-n2nnnc2SCc2ccccc2F)c1,-7,5,-83*,1,9
O=C(CCC(=O)N1CCN(c2cccc(Cl)c2)CC1)N1CCN(c2ccccc2)CC1,-4,1,8,-1,6
O=C(NCCCN1CCN(c2ccc(F)cc2)CC1)C1CCCN(c2ncnc3c2nc2n3CCCCC2)C1 (stereo not given),2,-55*,0,-1,-11
COc1ccc(C(=O)O)nc1C,1,6,4,-9,2
O=C(c1ccco1)N1CCNCC1,0,·,·,·,·
COc1ccc2nc(Nc3nc(-c4ccc(OC)c(OC)c4)cc(=O)[nH]3)nc(C)c2c1,·,·,·,3,·
C/C(=N\NC(=O)c1cc2ccccc2cc1O)c1ccc2c(c1)OCO2,-5,-10,-67*,6,-3
CCN(CC(=O)Nc1ccc(C(C)=O)cc1)CC(=O)Nc1ccc2c(c1)OCCO2,2,?,3,-19,-18
CSc1ccc(CN2CCCCCC2)cc1,1,?,-7,-13,-9
CCn1c(C)nc2cc(-c3nnc(-c4c(-c5ccccc5)noc4C)o3)ccc21,-3,87,-1,-5,41*
O=C1Nc2ccc(Cl)cc2C12Nc1ccccc1-c1nnc(SCc3ccccc3F)nc1O2 (stereo not given),5,-8,-16,11,3
O[C@@H]([C@H](O)[C@H](O)CBr)[C@H](O)CBr,-4,0,-62*,-5,-6
O=C(c1cc2ccccc2oc1=O)N1CCSC1c1ccccc1 (stereo not given),·,·,·,-9,·
COc1cc(Cl)c(CNC[C@H]2O[C@@H](n3cnc(C(N)=O)n3)[C@H](O)[C@@H]2O)c(Cl)c1O,3,40,-3,-6,2
COc1ccccc1-c1cc(C(F)(F)F)nc(S(=O)(=O)CCCC(=O)Nc2cc(C)on2)n1,21,-82*,9,-9,-1
SMILES,PI4K2A inh,D3 antag,PI5P4Ka inh,LDHA block,DRD3 agonist
Cc1ccc(C)n1-c1sccc1C(=O)O,-27,?,-83*,2,-3
O=C(O)C1CCCCC1C(=O)Nc1nc(-c2ccc(Cl)s2)cs1 (stereo not given),-1,8,?,-7,3
COc1cccc(OCCCCN2CC(C)OC(C)C2)c1 (stereo not given),6,-87*,-4,-20,-8
CCc1nc(-c2ccc(OC)c(OC)c2)cc2cc(OC)c(OC)cc12,-5,53,3,-3,36*
COc1ccc2c(C)c(Cl)c(=O)oc2c1,-2,9,0,-1,2
Cc1ccc2c3c(cccc13)-c1ccccc1C2=O,5,3,20,1,6
Clc1ccc(OCCN2CCN(Cc3nc(C4CC4)no3)CC2)cc1,·,·,·,2,·
C=CCc1cc(C)ccc1OCC(O)CN1CCN(c2ccccc2)CC1 (stereo not given),-2,-24,·,-13,75*
Cc1ccc2c(Cl)cc(Cl)c(OCC(=O)NC(C)(C#N)C3CC3)c2n1 (stereo not given),·,·,·,8,·
CCN1C(=NCCc2ccc([N+](=O)[O-])cc2)N[C@@H](c2ccccc2)[C@H](C(=O)OC)[C@H]1C,0,?,-1,-7,-11
COc1ccc(NC(=O)C2CCN(C(=O)Cc3ccccc3)CC2)cc1OC,1,-11,2,-4,5
CC1=CC(=O)C=CC1=Nc1ccc(N(C)C)cc1,?,-51*,-95*,27,-11
COc1ccc(C(=O)NNC2=Nc3cccc4cccc2c34)cc1,1,-68*,-6,-3,-12
O=C(CCN1CCN(c2ccccc2)CC1)Nc1nccs1,1,-64*,-4,-4,12
CCn1c(=S)sc2c(=O)n(CC(=O)Nc3ccccc3C(F)(F)F)c(C)nc21,-8,-7,1,-7,32*
Cc1ccc(N=C2NC(=O)/C(=C/c3cccnc3)S2)c(C)c1,2,-19,?,-14,-23
N#CC1=C(N)OC2=C(C(=O)CC(c3ccc(Cl)cc3)C2)C1c1ccccc1Cl (stereo not given),·,·,·,2,·
CCOC(=O)c1ccc(N2CCN(C(C)=O)CC2)c(NC(=O)c2ccc(-c3ccccc3)cc2)c1,·,·,·,-12,·
CCOc1ccc(C2C(C#N)=C(N)OC(C(C)(C)C)=C2C#N)cc1OCC (stereo not given),·,·,·,29,·
CCN1CCN(CC(O)COCC2COc3ccccc3O2)CC1 (stereo not given),-8,-12,-7,-1,-4
O=C1C=CC(=O)c2c(O)c(N3CCN(CCOCCO)CC3)c(Br)c(O)c21,-60*,-95*,-55*,43,-18
COCCCNc1ncnc2sc3c(c12)CCC(C)C3 (stereo not given),0,2,3,3,-7
O=[N+]([O-])c1cccc(COc2cccc(CN3CCCC3)c2)c1,8,-18,3,-3,-33
C[C@@H](NCCCn1cnc2c(OCc3ccccc3)ncnc21)c1cccc2ccccc12,-6,?,18,3,-47
COC(=O)c1cccc(-n2sc3ccccc3c2=O)c1,-12,-60*,-96*,?,-35
COc1ccccc1N1CCN(Cc2cc(Br)c(O)c3ncccc23)CC1,-14,-84*,-23,15,-18
C[n+]1c(-c2ccccc2)cc2c(=Cc3ccccc3)c3ccccc3n21,?,-27,-50*,33,-9
COc1ccc(CN2CCN(Cc3cccc(Oc4ccccc4)c3)CC2)c(OC)c1OC,11,-70*,24,-13,-35
